# Data published in PubChem BioAssay AID595 (National Center for Advancing Translational Sciences (NCATS), 2007).
# About 310 (0.44%) of roughly 71,000 compounds were called active. Another 5% or so got no clear call; they are omitted. The list comes from a sample in which actives are over-represented; it also holds similar structures and randomly drawn compounds. Values without a mark were called inactive. Calls come from the whole dose curve; as a rule, active = well fitted curve in either direction with a large enough effect; inconclusive = small, poorly fitted or top-dose-only effect, or another doubt; inactive = flat fitted curve, though single readings scatter.
# System: Hsp90 C-terminal peptide / TPR2A (Hop) interaction, human
# Test: qHTS Assay for Disrupters of an Hsp90 Co-Chaperone Interaction
# Conditions: AlphaScreen TPR2A-His6 binding biotin-Hsp90 C-terminal peptide; series mostly up to 57 µM; activity change, negative = inhibition: at the top concentration
# Text: NIH Chemical Genomics Center [NCGC]
# NIH Molecular Libraries Screening Centers Network [MLSCN]
# Hsp90 (heat shock protein 90) is the essential molecular chaperone and it accounts for 1-2% of all cytosolic proteins and is critical for the activity of diverse cellular proteins that are involved in a variety of cellular processes, including development, cell cycle, and steroid hormone signaling. Its client proteins include signaling kinases such as IGF1R, Akt, v-Src, Raf-1; regulators of cell survival such as Bcr-Abl; and transcription factors such as mutated p53, estrogen and progesterone receptors. Hsp90 has emerged as an important target for cancer treatment due to its essential role in maintaining transformation and regulating the function of oncogenic signaling proteins.
# The in vivo function of Hsp90 is regulated by the binding and hydrolysis of ATP at its N-terminal. Geldanamycin binds to ATP site and inhibit Hsp90 function. Geldanamycin and its analogues are under clinical trials in cancer patients.
# This domain contains the binding site for tetratricopeptide repeat (TPR) domains on HOP (Hsp Organizing Protein). TPR is a structural motif used by a significant number of cochaperones by which the in vivo function of Hsp90 is regulated. TPR2A on HOP binds specifically to MEEVD motif of the C-terminal of Hsp90.
# A homogeneous AlphaScreen is developed to assess the interaction between TPR2A and MEEVD motif of the C-terminal of Hsp90 by using the isolated TPR2A domain and a synthesized 20mer Hsp90 C terminal peptide. AlphaScreen is two bead-based proximity-dependent chemical energy transfer luminescent assay platform. TPR2A-His-6 and biotinylated Hsp90 C terminal peptide will bring streptavidin donor beads and nickel chelate acceptor beads to a proximity range (less than 200 nm), and subsequently lead a chemical luminescent reaction upon exciting donor beads with 680 nm laser. Inhibition of TPR2A and MEEVD motif interaction by small molecules could attenuate or abolish this chemical luminescent reaction.
# Counter screening: Biotinylated-His-6 (PerkinElmer) can be utilized as a counter screen, as it serves as a linker to bring streptavidin beads and nickel chelate beads together. The counter screen can exclude alpha screen platform false positives due to small molecules being metal chelators, biotin analogues and imidazole analogues, or due to interfering with oxygen release from donor beads. Such an assay should be utilized to qualify any activity observed in this screen.
# NCGC Assay Protocol Summary:
# The assay was performed on 1536-well white plate (untreated solid bottom). Liquids were dispensed by 1536-well plate washer (Kalypsys, San Diego, CA). Plates were read on EnVision (PerkinElmer, Boston, MA).TPR2A-His6 was produced using a bacteria expression system and purified using a well developed method (Ghosh et al., 2000). Hsp90 C terminal 20-mer peptide with or without an N-terminal biotin group are synthesized using automated solid phase synthesis by the Yale Keck facility. The composition of assay buffer was (in mM) 25 HEPES, 100 KCl, 2 MgCl2 and 2 DTT; 0.1% BSA and 0.01% Tween-20. TPR2A-His6 binding to biotin-Hsp90 will bring streptavidin donor beads and nickel chelate acceptor beads (PerkinElmer) together and can be measured by Alpha reading by EnVision (PerkinElmer). Free Hsp90 blocks biotin-Hsp90 binding to TPR2 and serves as a positive control in the current asssay.
# The assay was performed at room temperature. All compounds were screened as titrations from […] to 46 uM final concentration. The assay was performed in 1536-well format plates (untreated white solid bottom, Corning Inc.) as follows:
# Sequence,Parameter,Value,Description
# 1,Reagent,3 uL TPR2A-His6,Final concentration was 5nM
# 2,Compound,23 nL,Final titration was from 0.7 nM to 46 uM
# 3,Time,15 minutes,Room temperature
# 4,Reagent,1 uL biotin-Hsp90,With and without free Hsp90. Final concentration was 10 nM for biotin-Hsp90 and 10uM for free Hsp90.
# 5,Time,1 hour,Room temperature
# […]
# % is set by controls: 0 for no effect and ±100 for the full control effect; potency is the fitted concentration of half-maximal effect.
Structure (SMILES),"activity change, negative = inhibition",Potency
COc1ccccc1-c1nc(NCc2cccs2)c2ccccc2n1,-7.25%,–
CN1CCN(S(=O)(=O)c2ccc(NC(=O)C3CCCO3)cc2)CC1 (configuration not stated),-2.48%,–
COc1ccc(C[C@H](N)C(=O)N[C@@H]2[C@H](O)[C@H](n3cnc4c(N(C)C)ncnc43)O[C@@H]2CO)cc1,-4.16% [at 26 µM],–
Nc1ccccc1N,0.745%,–
CCCn1nnc2sc3c(c2c1=O)CCC(C)C3 (configuration not stated),-1.67%,–
Nc1nc2c(ncn2[C@H]2CC[C@@H](CO)O2)c(=O)n1C(=O)c1ccccc1,-4.52% [at 11 µM],–
O=C(O)[C@@H](O)Cc1ccccn1,-2.31% [at 11 µM],–
CC[C@]1(C)CC(=O)NC1=O,inactive,–
CCOC(=O)CNC(=O)CSc1nnc(-c2cccc(OC)c2)n1CC,0.037%,–
Cc1ccc(S(=O)(=O)Cn2nnnc2CN2CCN(Cc3ccc4c(c3)OCO4)CC2)cc1,-1.83%,–
O=C(c1cccc2ccccc12)N1CCN(c2ccccc2F)CC1,1.86%,–
CCOC(=O)c1nc(N)sc1C(=O)OCC,0.817%,–
O=C(Nc1ccc(NC(=O)c2cccs2)cn1)c1ccco1,0.348%,–
O=c1c(-c2ccc(F)cc2)nc2cncnc2n1-c1ccccc1,-0.766%,–
CN1CCN(c2cc(=O)n(-c3ccc(Cl)cc3)c(=O)[nH]2)CC1,0.293%,–
O=C(O)c1cccc(S(=O)(=O)NCCO)c1,-3.23% [at 11 µM],–

Structure (SMILES),"activity change, negative = inhibition",Potency
C#CCCCCCCCCCCCCCCCC(=O)O,2.03%,–
COc1ccc(C(=O)N2CCC[C@@]3(CCN(C(=O)NC(C)C)C3)C2)cc1,-3.02%,–
O=C(c1cccnc1NCc1ccccc1)N1CCOCC1,-6.22%,–
CCCCN(CCCC)C(=O)CCS(=O)(=O)c1ccc2c(c1)n(C)c(=O)c(=O)n2C,-3.15%,–
CS(=O)(=O)Nc1cccc(-c2cncnc2Nc2ccccc2)c1,-4.22%,–
COc1cccc(N(CC(=O)Nc2cccc(F)c2)S(C)(=O)=O)c1,-1.99%,–
CC/C=C/C/C=C/C/C=C/CCCCCCCC(=O)OCC,1.86%,–
N#C/C(=C\c1ccc(O)c(O)c1)C(=O)NCc1ccccc1,-10.1%,–
O=c1[nH]c(=O)n([C@H]2C[C@H](O)[C@H](CO)O2)cc1Br,-2.56%,–
O=C(O)C1CCN(c2ncnc3ccc(-c4ccccc4C(F)(F)F)cc23)CC1,-3.83%,–
O=S(=O)(c1ccccc1)N1CCC2(CC1)CN(Cc1nccs1)C2,-4.1%,–
CC(C)C[C@@H](CC(=O)N[C@@H](CCC(=O)O)CC(=O)O)NC(=O)[C@@H]1CCCC[C@H]1NC(=O)C[C@@H](NC(=O)C[C@H](Cc1c[nH]c2ccccc12)NC(=O)[C@@H]1CCCC[C@H]1N)C(C)C,–,5.01 µM (active)
CN1CCN(S(=O)(=O)c2ccc3[nH]cc(C(=O)O)c(=O)c3c2)CC1,-0.632%,–
Cc1c(O)c(Br)c(C)c(O)c1Br (tested in a mixture with another compound),-3.86% [at 11 µM],–
COc1ccccc1CNc1nc(-c2c(C)noc2C)nc2ccccc12,6.78%,–
O=C(O)CCCCC(=O)O,-1.35%,–
